PubChem BioAssay AID1241 (SRMLSC, 2008)
About 840 (70%) of roughly 1,200 compounds were called active. The set was probably picked from earlier hits. A selection follows. Measured potencies and affinities stand elsewhere. A number with no mark means an inactive call. No rule for the calls is given here.

Test: NF-kB promoter reporter activators, neuronal cells, dose response, cell-based, SH-SY5Y, luciferase (AID 1241)
Conditions: series mostly up to 30 µM; fold induction over control: at the top concentration
For CC1=C/C(=N\OS(=O)(=O)c2ccccc2)C(C)=CC1=O, the “fold induction over control” value was 0.31.
In the case of Cn1c(-c2ccc(Br)o2)nc2cc(Br)ccc21, the “fold induction over control” value is reported as 9.61.
In the case of Clc1ccccc1-c1nnc(-c2cccs2)o1, the “fold induction over control” value is reported as 9.9.
With O=C(Nc1nccs1)c1sc2ccccc2c1Cl the “fold induction over control” value was 11.4 [at 15 µM].
For CCCCCCOc1ccc(OC(=O)c2ccncc2)cc1, the “fold induction over control” value was 5.72.
For CCCCCCOc1ccc(/C(N)=N/O)cc1, the “fold induction over control” value was 11.4.
In the case of N#Cc1c(NCCO)nc(NCc2ccccc2)c2c1CCN(Cc1ccccc1)C2, the “fold induction over control” value is reported as 0.9.
In the case of Cc1ccccc1NC(=O)/C=C/c1ccc([N+](=O)[O-])s1, the “fold induction over control” value is reported as 5.73 [at 15 µM].
For CCC(=O)Nc1cccc(C(=O)/C=C/c2ccccc2)c1, the “fold induction over control” value was 9 [at 15 µM].
With Cc1ccc(NC(=O)/C=C/c2cccs2)c([N+](=O)[O-])c1 the “fold induction over control” value was 10.2.
With Cc1nn(Cc2ccccc2)c(Cl)c1/C=C/C(=O)OCC(=O)N1CCCC1=O the “fold induction over control” value was 1.01.
In the case of Cc1cccc(NC(=O)c2csnn2)n1, the “fold induction over control” value is reported as 1.22.
For COc1ccc(OCCOC(=O)c2[nH]c(C)c(C(C)=O)c2C)cc1, the “fold induction over control” value was 0.69.
For Cc1ccc(Nc2nc(N)nc(CSc3ncccn3)n2)cc1, the “fold induction over control” value was 8.11.
In the case of Cc1cc(N2CCOCC2)ccc1/C=C1/SC(=O)NC1=O, the “fold induction over control” value is reported as 3.2.
In the case of Cc1ccc(/C=N/N=C/c2ccc(C)s2)s1, the “fold induction over control” value is reported as 16.3.
With CCOC(=O)c1ccc(NC(=O)N2CCc3ccccc32)cc1 the “fold induction over control” value was 9.88.
For CCCCNC(=O)c1cc(-c2ccc(F)cc2)on1, the “fold induction over control” value was 20.1.
For COc1ccc2c(=O)c(-c3ccccc3)coc2c1, the “fold induction over control” value was 9.03.
For CN(C)c1ccc(C(=S)NCc2ccco2)cc1, the “fold induction over control” value was 4.68.
In the case of Cc1nnc(SCC(=O)Nc2nsc(-c3ccc(C(C)(C)C)cc3)n2)s1, the “fold induction over control” value is reported as 10.8.
With COc1ccc(C2=NN3C(C2)c2ccccc2OC32C(=O)N(C)c3ccccc32)cc1 (stereo not drawn) the “fold induction over control” value was 8.01.
In the case of CC(=O)c1cc(N2CCOCC2)ccc1[N+](=O)[O-], the “fold induction over control” value is reported as 1.03.
With O=C(O)/C=C\C(=O)Nc1ccccc1C#Cc1ccccc1 the “fold induction over control” value was 1.8.
With CC(C)c1cc(C(=O)Nc2cc(Br)ccc2O)no1 the “fold induction over control” value was 2.7.
For CC(C)Cc1cc(C(=O)Nc2cc(Br)ccc2O)no1, the “fold induction over control” value was 2.37.
With CCc1cc(C(=O)Nc2ccc(C)cc2Br)cs1 the “fold induction over control” value was 7.97.
For Cc1ccc(C(=O)COC(=O)c2ccc(O)cc2)cc1, the “fold induction over control” value was 10.9.
For O=C(CC(SCc1ccco1)c1ccc(O)cc1)c1cccs1 (stereo not drawn), the “fold induction over control” value was 11.4.
With O=C(CCC(=O)c1cccs1)c1cccs1 the “fold induction over control” value was 10.6.
With Cc1ccc(C)c(OCC(=O)O/N=C(\N)c2ccccn2)c1 the “fold induction over control” value was 5.69.
In the case of CC(C)c1ccc(/C=N/NC(=O)c2c(Cl)cnn2C)cc1, the “fold induction over control” value is reported as 9.29.
In the case of CC(=O)c1sc(NC(=O)c2cccc(C)c2)nc1C, the “fold induction over control” value is reported as 10.6.
With O=C(Nc1cccnc1)c1cc(-c2ccc3c(c2)OCO3)on1 the “fold induction over control” value was 12 [at 15 µM].
With O=c1c2c(nc3cc(-c4ccccc4)[nH]n13)CCS2 the “fold induction over control” value was 3.49.
For Cc1ccc(CN2CN(S(=O)(=O)c3cccs3)c3nc4ccccc4nc32)cc1, the “fold induction over control” value was 1.19.
With Nc1c(C(=O)C2CC2)sc2nc3c(cc12)CCC3 the “fold induction over control” value was 10.5.
For CCOC(=O)c1sc2nc3c(cc2c1N)COC(C)(C)C3, the “fold induction over control” value was 11.
In the case of COc1ccc(NC(=O)c2cc3ccccc3o2)cc1, the “fold induction over control” value is reported as 11.5.
In the case of Cc1cccc(NC(=O)c2cc3ccccc3o2)c1, the “fold induction over control” value is reported as 11.9.
In the case of O=C(Nc1ccc(Cl)cn1)c1ccc([N+](=O)[O-])o1, the “fold induction over control” value is reported as 12.4.
In the case of COc1ccc2oc(=N)c(C(=O)Nc3ccccc3)cc2c1, the “fold induction over control” value is reported as 12.7.
With O=C(Nc1cccc(Br)c1)c1cc2ccccc2o1 the “fold induction over control” value was 10.1.
For CCN1C/C(=C/c2ccc(N3CCOCC3)cc2)C(=O)/C(=C/c2ccc(N3CCOCC3)cc2)C1, the “fold induction over control” value was 13 [at 15 µM].
For Cc1ccc(NC(=O)/C(C#N)=C(\N)C(Cl)(Cl)Cl)nc1, the “fold induction over control” value was 5.72 [at 7.5 µM].
With CN1CCN(CC(=O)Nc2ccccc2[N+](=O)[O-])CC1 the “fold induction over control” value was 1.19.
With N/C(=N\OC(=O)COc1ccc(Cl)cc1Br)c1ccncc1 the “fold induction over control” value was 9.84.
For COc1ccccc1/C=N\Nc1cn[nH]c(=O)c1Cl, the “fold induction over control” value was 1.17.
